This is an account of results in PubChem BioAssay AID652115 (Broad Institute, 2013).

“And” between values parts separate entries of the source, which are not always exact repeats. Equal values may be shown once. Among all 330,000 compounds or so, about 3,800 (1.2%) were called active. Rule as the data show it: active = inhibition above about 15%; inconclusive = no clear call, values can overlap the other calls; inactive = below that. The sample as a whole holds a higher share of actives than the screen did. Some compounds were tested as several samples or in several runs, with calls that do not always agree.

In this test the target is NAD-dependent protein deacylase sirtuin-5, mitochondrial (Homo sapiens) (UniProt Q9NXA8). Kind of test: blockers of sirtuin-5 deacylase activity – biochemical, fluorescence imaging, single point, set 5, primary screen (AID 652115). The following applies: Purified SirT5, succinyl-peptide AMC, trypsin-coupled fluorescence; at 15 µM; stronger effect = higher value.
Chain of NAD-dependent protein deacylase sirtuin-5, mitochondrial (Homo sapiens) (Q9NXA8 whole entry, looked up): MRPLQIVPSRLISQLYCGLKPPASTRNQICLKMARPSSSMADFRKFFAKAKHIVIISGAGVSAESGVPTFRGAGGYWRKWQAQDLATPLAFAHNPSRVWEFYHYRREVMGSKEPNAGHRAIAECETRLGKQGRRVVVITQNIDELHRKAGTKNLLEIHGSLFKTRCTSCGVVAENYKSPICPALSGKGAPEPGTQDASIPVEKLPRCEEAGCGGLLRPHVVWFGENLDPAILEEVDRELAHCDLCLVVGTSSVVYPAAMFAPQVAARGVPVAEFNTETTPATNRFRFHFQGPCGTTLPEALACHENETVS
A word on the inhibition: it is the change of the read-out against control, counted positive when it falls. `C[C@@H]1CN([C@@H](C)CO)C(=O)c2cc(C#C[C@@H](C)O)cnc2O[C@H]1CN(C)CC1CCOCC1`: the inhibition is -2.03% (inactive). Take `CN(C)C(CNC(=O)c1cc2ccccc2o1)c1ccccc1` (centres undefined): the inhibition was -2.25% (inactive). The figure for `COCC#Cc1cnc2c(c1)C(=O)N([C@H](C)CO)C[C@H](C)[C@H](CN(C)C(=O)Nc1ccccc1OC)O2` is 3.78% (inactive).

Take `Cc1noc(C)c1NC(=O)N(C)C[C@@H]1Oc2cc(Br)ccc2S(=O)(=O)N([C@@H](C)CO)C[C@H]1C`: the inhibition is -3.62% (inactive) and 22.1% (active). For `C[C@H](NC(=O)[C@H]1N[C@H]2c3ccc(-c4ccc(C(=O)N(C)C)cc4)c(=O)n3C[C@H]2[C@@H]1CO)c1ccccc1`, the inhibition is -55.5% (inactive). For `C[C@H]1CCCCO[C@@H](CN(C)C(=O)c2ccccc2)[C@@H](C)CN([C@@H](C)CO)C(=O)c2cc(NS(=O)(=O)c3ccccc3)ccc2O1`, the inhibition is 0.494% (inactive).

For the compound `COc1ccc2c3c(n(C)c2c1)[C@@H](CO)N(C(=O)CN1CCOCC1)CC31CCN(C(=O)C2CC2)CC1`, the inhibition was -4.96% (inactive). The figure for `C[C@H](CO)N1C[C@H](C)[C@H](CN(C)C(=O)CCC(F)(F)F)OCCCC[C@H](C)Oc2ccc(NS(=O)(=O)c3ccc(F)cc3)cc2C1=O` is 6.37% (inactive). On to `O=C(C[C@H]1C[C@H]2c3cc(NC(=O)NC4CCCC4)ccc3O[C@H]2[C@H](CO)O1)NCCc1ccccc1`, for which the inhibition was -4.04% (inactive). On to `O=C(C[C@H]1C[C@@H]2c3cc(NC(=O)CC4CC4)ccc3O[C@@H]2[C@H](CO)O1)NCc1ccccn1`, for which the inhibition was -3.34% (inactive).

For `O=C(C[C@@H]1CC[C@H](NC(=O)Nc2ccc(F)cc2)[C@H](CO)O1)NCc1ccccn1`, the inhibition was 1.52% (inactive). Consider `CC1(C)N=C(N)NC(Nc2ccc(Cl)cc2)=N1`, for which the inhibition is 24.2% (active).

Regarding `O=C(c1cccc(S(=O)(=O)N2CCCC2)c1)N(Cc1ccco1)C1CCS(=O)(=O)C1` (centres undefined), the inhibition was 18.1% (active). As for `CN(C)CC(=O)N[C@H]1CC[C@H](CCNC(=O)Nc2ccc(F)cc2)O[C@H]1CO`, the inhibition was -1.16% (inactive). On to `C#CCOc1ccc(/C=C2/C(=O)ON=C2C)cc1OCC`, for which the inhibition is -2.23% (inactive). In the case of `Cc1nc(N2[C@H](CO)[C@H](c3ccccc3)[C@H]2CNCC2CCCCC2)sc1C`, the inhibition is 5.49% (inactive). For the compound `COc1ccc(Cn2c(=S)[nH]c3cc(C(=O)NCCCN4CCOCC4)ccc3c2=O)cc1`, the inhibition is -1.07% (inactive). As for `C[C@@H]1CN([C@@H](C)CO)C(=O)c2cc(NS(C)(=O)=O)ccc2O[C@@H](C)CCCCO[C@@H]1CN(C)C(=O)c1ccccc1`, the inhibition is 0.623% (inactive).

With `COCC(=O)N1C[C@@H](C)[C@H](OC)CN(C)C(=O)c2cc(NC(=O)c3cc(C)on3)ccc2OC[C@@H]1C`, the inhibition was -4.63% (inactive). Take `Cc1ccc(S(=O)(=O)N[C@@H]2CC[C@@H](CC(=O)O)O[C@@H]2CO)cc1`: the inhibition is 1% (inactive).

In the case of `CC(C)(C)c1cc(C(=O)NN)n(Cc2ccc(Cl)cc2Cl)n1`, the inhibition was 1.67% (inactive). In the case of `C[C@@H]1CN([C@H](C)CO)S(=O)(=O)c2ccc(C#C[C@@H](C)O)cc2O[C@@H]1CN(C)Cc1ccc(-c2ccccc2)cc1`, the inhibition is 27% (active) and 4.33% (inactive) and -0.184% (inactive).

In the case of `COc1ccc(S(=O)(=O)Nc2ccc3c(c2)C(=O)N([C@H](C)CO)C[C@H](C)[C@@H](CN(C)Cc2ccc(-c4ccccc4)cc2)O3)cc1`, the inhibition is 16.6% (active). As for `CN(C(=O)CSc1nncc2ccccc12)C1CCCCC1`, the figure is 1.3% (inactive); as for `COc1ccc2c3c(n(C)c2c1)[C@H](CO)N(C(C)=O)CC31CCN(Cc2cccnc2)CC1`, -0.634% (inactive); as for `O=C1CN(Cc2ccc(F)cc2)C[C@H]2[C@@H](c3ccc(Br)cc3)[C@H](CO)N12`, 2.52% (inactive).

On to `COc1ccc(C#Cc2ccc3c(c2)[C@]2(C(=O)N3)[C@H](c3ccccc3OCCO)N3[C@H](c4ccccc4)[C@H](c4ccccc4)OC(=O)[C@H]3[C@@H]2C(=O)N2CCCCCCC2)cc1`, for which the inhibition was 0.608% (inactive).

With `CCCC#Cc1ccc([C@H]2[C@@H](CO)N3CCCCN(S(=O)(=O)CC)C[C@H]23)cc1`, the inhibition was -3.78% (inactive). Consider `COc1cccc(S(=O)(=O)N(C)C[C@@H]2Oc3cc(C4=CCCCC4)ccc3S(=O)(=O)N([C@H](C)CO)C[C@H]2C)c1`, for which the inhibition is 37.3% (active). For `C[C@@H]1CCCCO[C@H](CN(C)Cc2ccc(Cl)c(Cl)c2)[C@H](C)CN([C@@H](C)CO)C(=O)c2cc(NC(=O)CCC(F)(F)F)ccc2O1`, the inhibition is 11% (inactive). The figure for `COc1cccc(S(=O)(=O)N2C[C@@H]3N[C@H](C2)C3c2ccc(-c3cccc(C(=O)N(C)C)c3)cc2)c1` (some centres undefined) is 1.44% (inactive) and 6.3% (inactive). As for `COc1ccc(C#Cc2cnc3c(c2)C(=O)N([C@H](C)CO)C[C@H](C)[C@H](CN(C)C(=O)CC2CC2)O3)cc1`, the inhibition is 8.29% (inactive). On to `COc1cc(C)c(CN2CCN(C(=O)CCC(=O)c3ccc(C)s3)CC2)cc1OC`, for which the inhibition was 19.2% (active). As for `COc1ccccc1OCC(=O)OCc1cc(-c2ccco2)on1`, the inhibition was 18.8% (active). As for `C[C@H]1CCCCO[C@@H](CN(C)Cc2ccc3c(c2)OCO3)[C@@H](C)CN([C@@H](C)CO)C(=O)c2cc(NC(=O)Nc3ccc(F)cc3)ccc2O1`, the figure is 1.57% (inactive). The figure for `COc1ccc(Cl)cc1NC(=O)COc1ccc2c(c1)OCO2` is -11.6% (inactive); for `CCN(CC)c1ncnc2c1ncn2[C@H]1CN(Cc2cccs2)C[C@@H](CO)O1` it is 0.751% (inactive). As to `COc1ccc(NC(=O)Nc2ccc3c(c2)CC(=O)N([C@@H](C)CO)C[C@H](C)[C@@H](CN(C)Cc2ccc4c(c2)OCO4)O3)cc1`, the inhibition is 3.53% (inactive).
